These results are taken from PubChem BioAssay (NCATS).

The structures appear in SMILES notation. Records with an inconclusive call do not appear. Calls of active or inactive are those of the source. The call rests on the fitted dose curve; in most records, active means well fitted curve in the direction sought with a large enough effect; inconclusive means small, poorly fitted or top-dose-only effect, or another doubt; inactive means no such curve, though single readings can be large; an effect the other way counts as inactive or inconclusive.

Assay [1] can be described thus: Quantitative High-Throughput drug screen in 47 multiple myeloma cell lines against the NCATS MIPE library collection: KMM1_JCRB cell viability assay (AID 1918960). Further: nearly all actives have a fitted effect of over 30% in size. Further: potency means the concentration at half of the fitted maximal effect. The conditions noted are these: KMM1 myeloma viability, CellTiter-Glo ATP luminescence, 48 h; series mostly up to 45.8 µM. In a few lines: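 Here, 48 h treatment with MIPE 4.0 agents at 37 °C preceded an ATP luminescence read. Plating density was 500 cells per well.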

A short description of assay [2]: Quantitative High-Throughput drug screen in 47 multiple myeloma cell lines against the NCATS MIPE library collection: KHM11_PLB cell viability assay (AID 1918962). Further: nearly all actives have a fitted effect of over 35% in size. Further: potency means the concentration at half of the fitted maximal effect. To be noted: KHM11 myeloma cell viability, CellTiter-Glo ATP luminescence, 48 h; series mostly up to 45.8 µM. In a few lines: (§1)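 Primary qHTS used for cherry-picking: cells at 500/well, library compounds for 48 h (37C, 5% CO2), luminescent ATP assay.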

Assay [3] can be described thus: Quantitative High-Throughput drug screen in 47 multiple myeloma cell lines against the NCATS MIPE library collection: JIM3_ECACC cell viability assay (AID 1918963; further: nearly all actives have a fitted effect of over 35% in size; further: potency means the concentration at half of the fitted maximal effect). The conditions noted are these: JIM3 myeloma viability, CellTiter-Glo ATP, 48 h; series mostly up to 45.8 µM. The procedure, abridged: as §1
Background: Cellular ATP, detected with luciferase, serves as a proxy for viable cell number.

Assay [4] in a line: Quantitative High-Throughput drug screen in 47 multiple myeloma cell lines against the NCATS MIPE library collection: INA6_PLB cell viability assay (AID 1918965; further: nearly all actives have a fitted effect of over 55% in size; further: potency means the concentration at half of the fitted maximal effect). The conditions noted are these: INA6 myeloma viability, CellTiter-Glo ATP luminescence, 48 h; series mostly up to 45.8 µM. The procedure, abridged:
(§2)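 We plated 500 myeloma cells per well, pinned in MIPE 4.0 compounds, and incubated for 48 hours at 37C. ATP was then quantified with CellTiter-Glo, with DMSO and media-only wells defining 100% and 0%.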

A short description of assay [5]: Quantitative High-Throughput drug screen in 47 multiple myeloma cell lines against the NCATS MIPE library collection: JJN3_DSMZ cell viability assay (AID 1918966; further: nearly all actives have a fitted effect of over 50% in size; further: potency means the concentration at half of the fitted maximal effect). To be noted: JJN3 myeloma cells viability, CellTiter-Glo ATP, 48 h; series mostly up to 45.8 µM. The procedure, abridged: (§3)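 Inhibition of cell viability is measured here. Each line was plated at 500 cells per well, treated with MIPE 4.0 drugs, kept 48 hours at 37C, then assayed for ATP content by CellTiter-Glo luminescence.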

Assay [6] is described as follows: Quantitative High-Throughput drug screen in 47 multiple myeloma cell lines against the NCATS MIPE library collection: Karpas25_ECACC cell viability assay (AID 1918968; further: nearly all actives have a fitted effect of over 35% in size; further: potency means the concentration at half of the fitted maximal effect). To be noted: Karpas25 myeloma viability, CellTiter-Glo ATP, 48 h; series mostly up to 45.8 µM. In a few lines:
as §3

Assay [7] in a line: Quantitative High-Throughput drug screen in 47 multiple myeloma cell lines against the NCATS MIPE library collection: KMS27_JCRB cell viability assay (AID 1918970). Further: nearly all actives have a fitted effect of over 30% in size. Further: potency means the concentration at half of the fitted maximal effect. The conditions noted are these: KMS27 myeloma cells, CellTiter-Glo ATP viability, 48 h; viability (% of DMSO): at 45.8 µM (top of the series). In a few lines:
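Each line is seeded at 500 cells per well and treated with library compounds for 48 hours under 37 °C, 5% CO2. CellTiter-Glo is then added for 5 min at room temperature before median relative luminescence is recorded.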

Assay [8] in a line: Quantitative High-Throughput drug screen in 47 multiple myeloma cell lines against the NCATS MIPE library collection: KMS12BM_JCRB cell viability assay (AID 1918971). Further: nearly all actives have a fitted effect of over 35% in size. Further: potency means the concentration at half of the fitted maximal effect. To be noted: KMS12BM myeloma viability, CellTiter-Glo ATP, 48 h; series mostly up to 45.8 µM. The procedure, abridged:
(§4)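 CellTiter-Glo luminescence (ATP) after 48 h compound exposure, 37C/5% CO2; 500 cells/well; MIPE 4.0 approved/investigational drugs pinned in; DMSO = 100%, media only = 0% viability.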

The nature of assay [9]: Quantitative High-Throughput drug screen in 47 multiple myeloma cell lines against the NCATS MIPE library collection: KMS12PE_JCRB cell viability assay (AID 1918972). Further: nearly all actives have a fitted effect of over 30% in size. Further: potency means the concentration at half of the fitted maximal effect. The conditions noted are these: KMS12PE myeloma viability, CellTiter-Glo ATP, 48 h; series mostly up to 45.8 µM. The procedure, abridged:
as §2

Assay [10] is described as follows: Quantitative High-Throughput drug screen in 47 multiple myeloma cell lines against the NCATS MIPE library collection: KMS20_JCRB cell viability assay (AID 1918973). Further: nearly all actives have a fitted effect of over 45% in size. Further: potency means the concentration at half of the fitted maximal effect. To be noted: CellTiter-Glo ATP, 48 h; series mostly up to 45.8 µM. The procedure, abridged:
as §3

Assay [11] can be described thus: Quantitative High-Throughput drug screen in 47 multiple myeloma cell lines against the NCATS MIPE library collection: KMS26_JCRB cell viability assay (AID 1918975). Further: nearly all actives have a fitted effect of over 45% in size. Further: potency means the concentration at half of the fitted maximal effect. To be noted: KMS26 myeloma cells viability, CellTiter-Glo ATP, 48 h; series mostly up to 45.8 µM. The procedure, abridged:
as §4

A short description of assay [12]: Quantitative High-Throughput drug screen in 47 multiple myeloma cell lines against the NCATS MIPE library collection: MOLP8_DSMZ cell viability assay (AID 1918977). Further: nearly all actives have a fitted effect of over 45% in size. Further: potency means the concentration at half of the fitted maximal effect. The conditions noted are these: MOLP8 myeloma viability, CellTiter-Glo ATP luminescence, 48 h; series mostly up to 45.8 µM. In a few lines:
(§5)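 Plated at 500 cells per well, myeloma lines received MIPE 4.0 compounds by pin tool. Following 48 h culture at 37 °C, CellTiter-Glo luminescence gave viability relative to DMSO and media-only controls.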

Assay [13] is described as follows: Quantitative High-Throughput drug screen in 47 multiple myeloma cell lines against the NCATS MIPE library collection: Karpas620_DSMZ cell viability assay (AID 1918959). Further: nearly all actives have a fitted effect of over 30% in size. To be noted: Karpas620 myeloma viability, CellTiter-Glo ATP luminescence, 48 h; series mostly up to 45.8 µM. The procedure, abridged:
as §1

The nature of assay [14]: Quantitative High-Throughput drug screen in 47 multiple myeloma cell lines against the NCATS MIPE library collection: H1112_PLB cell viability assay (AID 1918967; further: nearly all actives have a fitted effect of over 30% in size; further: potency means the concentration at half of the fitted maximal effect). To be noted: H1112 myeloma cells viability, ATP luminescence, 48 h; series mostly up to 45.8 µM. In a few lines: as §3
The nature of assay [15]: Quantitative High-Throughput drug screen in 47 multiple myeloma cell lines against the NCATS MIPE library collection: NCIH929_DSMZ cell viability assay (AID 1918978). Further: nearly all actives have a fitted effect of over 35% in size. Further: potency means the concentration at half of the fitted maximal effect. The conditions noted are these: NCI-H929 myeloma viability, CellTiter-Glo ATP, 48 h; series mostly up to 45.8 µM. The procedure, abridged: as §5
Assay [16] is described as follows: Quantitative High-Throughput drug screen in 47 multiple myeloma cell lines against the NCATS MIPE library collection: OCIMY1_PLB cell viability assay (AID 1918979). Further: nearly all actives have a fitted effect of over 35% in size. The conditions noted are these: OCI-MY1 myeloma viability, CellTiter-Glo ATP, 48 h; series mostly up to 45.8 µM. In a few lines: as §5
A short description of assay [17]: Quantitative High-Throughput drug screen in 47 multiple myeloma cell lines against the NCATS MIPE library collection: Karpas417_ECACC cell viability assay (AID 1918961). Further: potency means the concentration at half of the fitted maximal effect. To be noted: Karpas417 myeloma viability, CellTiter-Glo ATP luminescence, 48 h; viability (% of DMSO): at 45.8 µM (top of the series). In a few lines: as §2
A short description of assay [18]: Quantitative High-Throughput drug screen in 47 multiple myeloma cell lines against the NCATS MIPE library collection: JIM1_ECACC cell viability assay (AID 1918964; further: potency means the concentration at half of the fitted maximal effect). The conditions noted are these: JIM1 myeloma viability, CellTiter-Glo ATP luminescence, 48 h; series mostly up to 45.8 µM. The procedure, abridged:
as §3

Assay [19] is described as follows: Quantitative High-Throughput drug screen in 47 multiple myeloma cell lines against the NCATS MIPE library collection: KMS21BM_JCRB cell viability assay (AID 1918974). Further: potency means the concentration at half of the fitted maximal effect. To be noted: ATP luminescence, 48 h; viability: at 45.8 µM (top of the series). In a few lines: as §3
The nature of assay [20]: Quantitative High-Throughput drug screen in 47 multiple myeloma cell lines against the NCATS MIPE library collection: MMM1_PLB cell viability assay (AID 1918976). To be noted: MMM1 myeloma cells viability, CellTiter-Glo, 48 h; series mostly up to 45.8 µM. The procedure, abridged: as §5

For `COc1cc2ncnc(Nc3cccc(Br)c3)c2cc1OC`, the Potency in assay [1] is 14.8 µM (active); in [2], 16.6 µM (active); in assay [3] it was 2.64 µM (active); in assay [4], 3.32 µM (active); in [5], 20.9 µM (active); in assay [6], 0.526 µM (active). Also, the Potency in [7] was 23.5 µM (active); in assay [8], 0.0418 µM (active); in assay [9] it was 14.8 µM (active); in assay [10] it was 0.743 µM (active); in [11], 16.6 µM (active); in [12] it was 20.9 µM (active).

As for `Cc1cn([C@@H]2O[C@H](CO)[C@@H](O)[C@H]2F)c(=O)[nH]c1=O`, the Potency result in assay [13], in assay [4], in assay [14], in assay [6], in [15] and in [16] was “inactive” in each case. Further, the Potency in assay [9] was 13.2 µM (active).

On to `C#Cc1cccc(Nc2ncnc3cc(OCCOC)c(OCCO)cc23)c1`, for which the Potency in assay [1] was 4.69 µM (active); in assay [17] it was 0.526 µM (active); in assay [3], 1.87 µM (active); in assay [18] it was 0.264 µM (active); in [4], 1.32 µM (active); in assay [14], 1.87 µM (active). Further, the Potency in assay [6] is 1.18 µM (active); in assay [7], 0.0187 µM (active); in [9] it was 1.48 µM (active); in assay [19], 0.132 µM (active).

With `C=C1C(=CC=C2CCC[C@]3(C)[C@@H]([C@H](C)CCCC(C)(C)O)CC[C@@H]23)C[C@@H](O)C[C@@H]1O`, the Potency in [1] was 4.69 µM (active); in [2], 10.5 µM (active); in assay [18], 5.26 µM (active); in [4], 5.9 µM (active); in [14] it was 7.43 µM (active); in assay [6] it was 5.9 µM (active). In addition, the Potency in assay [7] was 1.66 µM (active); in assay [8], 20.9 µM (active); in assay [9], 6.62 µM (active); in assay [11], 18.7 µM (active); in assay [20] it was 20.9 µM (active); in assay [12] it was 16.6 µM (active). Further, the Potency in assay [15] was 3.72 µM (active). Moreover, the Potency entry in assay [16] is “inactive”.

For the compound `c1coc(CNc2ncnc3nc[nH]c23)c1`, the Potency result in [1], in assay [2], in assay [4], in [14], in [6] and in [10] was “inactive” in each case. Also, the Potency result in [19], in assay [11], in assay [15] and in assay [16] was “inactive” throughout. Besides, in assay [20], the Potency is 1.87 µM (active).

Take `C[C@]12CCC(=O)C=C1[C@@H]1CC1[C@H]1[C@H]3[C@@H]4C[C@H]4[C@@]4(CCC(=O)O4)[C@@]3(C)CC[C@H]12` (some centres not stated): the Potency in [1], in [4] and in assay [9] was 20.9 µM (active) each time. The Potency entry in [3], in assay [5], in [14], in assay [10], in assay [12] and in assay [15] was “inactive” in each case. Further, the Potency result in assay [16] is “inactive”.

As for `OCCN1C[C@H](O)[C@@H](O)[C@H](O)[C@@H]1CO`, the Potency entry in [13], in [14], in assay [6], in [7], in [8] and in [9] was “inactive” throughout. The Potency result in assay [11] and in assay [15] was “inactive” throughout.
